# Hits are enriched below; roughly 10% of the tested compounds scored in any of these assays.
# G9a inh: G9a (human) methyltransferase inhibition. Q96KQ7. G9a H3K9 monomethylation, AlphaScreen, 2 h. Potency, µM (series often up to 102 µM), usual class: inhibitors. 350,000 tested, 8.8% active. AID 504332; also: nearly all actives have a fitted effect of over 75% in size
#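 Compounds were preincubated with 20 nM G9a for 15 min, after which biotinylated H3K9 peptide (500 nM) and SAM (20 uM) started a 2 h room-temperature reaction. Monomethylated product was quantified by antibody-based AlphaScreen chemiluminescence.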
# GLS inh: inhibitors of human glutaminase (GLS); O94925; GLS enzymatic activity, qHTS titration; Potency, µM (highest dose often 45.5 µM), most hits filed as inhibitors; 410,000 tested, 0.21% active
#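 hKGA in 45 mM KH2PO4 pH 8.2, 0.02% Tween-20 with pin-transferred compounds; 1 mM L-glutamine (stock) plus glutamate oxidase/HRP/Amplex Red coupling added. Fluorescence read initially and after 30 min at RT.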
# L3MBTL1 inh: L3MBTL1 (human) inhibition | AlphaScreen L3MBTL1–H3K9me1 peptide binding | Potency, µM (series often up to 57.1 µM), hits mostly inhibitors | 230,000 tested, 0.66% active; also: nearly all actives have a fitted effect of over 60% in size
#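 AlphaScreen assay: L3MBTL1 (50 nM final) was preincubated 30 min at room temperature with biotinylated H3(1-15)K9me1 peptide (75 nM final), then 30 min with library compounds; streptavidin donor and nickel chelate acceptor beads (10 ug/mL final) added, 30 min dark.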
# BAZ2B inh: inhibitors of human BAZ2B bromodomain; Q9UIF8; AlphaScreen BAZ2B-H3K14Ac peptide displacement; Potency, µM (series often up to 114 µM), usual class: inhibitors; 360,000 tested, 4.4% active; AID 504333; also: nearly all actives have a fitted effect of over 60% in size
#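 In this displacement format the biotinylated H3(5-23) peptide acetylated at Lys14 serves as ligand at 50 nM, with BAZ2B at 50 nM in PBS pH 7.4 containing 0.01% Tween-20. Donor and acceptor beads are 10 ug/mL final.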
# HP1b chromo inh: blocks HP1-beta chromodomain binding to methylated histone tails; P83916; AlphaScreen HP1-beta / biotin-H3K9me3 peptide binding; Potency, µM (series often up to 114 µM), most hits filed as inhibitors; 390,000 tested, 0.56% active; also: nearly all actives have a fitted effect of over 70% in size
#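 AlphaScreen: HP1-beta (50 nM) preformed 30 min with biotin-H3(1-18)K9me3 peptide (50 nM) in PBS pH 7.4, 0.01% Tween-20. Compound added for 30 min at RT, then streptavidin donor/nickel chelate acceptor beads (10 ug/mL) for 30 min.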
# JMJD2A Tudor inh: JMJD2A Tudor domain (human) inhibition | O75164 | AlphaScreen JMJD2A-Tudor / H3K4me3 peptide binding | Potency, µM (series often up to 114 µM), actives largely listed as inhibitors | 390,000 tested, 4.4% active | AID 504339; also: nearly all actives have a fitted effect of over 50% in size
# Target sequence (O75164 whole entry, looked up, the tested form may be a part): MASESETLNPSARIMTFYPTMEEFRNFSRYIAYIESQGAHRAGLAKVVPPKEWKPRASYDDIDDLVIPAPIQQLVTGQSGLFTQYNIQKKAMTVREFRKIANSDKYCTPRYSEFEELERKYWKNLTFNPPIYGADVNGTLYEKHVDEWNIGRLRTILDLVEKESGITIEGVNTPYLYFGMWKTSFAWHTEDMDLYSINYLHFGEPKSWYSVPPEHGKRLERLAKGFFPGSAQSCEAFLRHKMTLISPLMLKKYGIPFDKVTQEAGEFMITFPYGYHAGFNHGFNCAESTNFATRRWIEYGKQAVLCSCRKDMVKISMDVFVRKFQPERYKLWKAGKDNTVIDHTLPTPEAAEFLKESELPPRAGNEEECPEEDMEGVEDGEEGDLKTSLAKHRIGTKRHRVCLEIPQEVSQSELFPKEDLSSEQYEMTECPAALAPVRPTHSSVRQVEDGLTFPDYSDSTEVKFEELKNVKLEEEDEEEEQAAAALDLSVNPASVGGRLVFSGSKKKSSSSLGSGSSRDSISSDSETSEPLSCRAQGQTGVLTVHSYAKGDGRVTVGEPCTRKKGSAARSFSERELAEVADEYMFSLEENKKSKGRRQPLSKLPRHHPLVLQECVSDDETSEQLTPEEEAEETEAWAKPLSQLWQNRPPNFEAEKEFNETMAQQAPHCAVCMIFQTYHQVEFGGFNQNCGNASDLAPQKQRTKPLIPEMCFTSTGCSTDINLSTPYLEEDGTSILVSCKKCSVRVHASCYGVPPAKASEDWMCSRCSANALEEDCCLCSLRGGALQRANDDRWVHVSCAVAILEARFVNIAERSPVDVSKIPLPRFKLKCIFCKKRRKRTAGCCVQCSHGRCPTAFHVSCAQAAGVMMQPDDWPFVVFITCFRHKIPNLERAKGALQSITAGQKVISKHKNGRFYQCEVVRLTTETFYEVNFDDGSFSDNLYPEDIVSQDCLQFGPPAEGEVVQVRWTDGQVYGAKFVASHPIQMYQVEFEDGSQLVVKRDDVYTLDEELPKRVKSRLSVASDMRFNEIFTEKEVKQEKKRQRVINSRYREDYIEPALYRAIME
# A number is an active result; 0 = inactive; ? = inconclusive; - = no result shown; ! = a repeat was not active; [ ] = another dose, or the depositor's remark. Calls follow the shape of the dose curve; as a rule, active = well fitted curve in the direction sought with a large enough effect; inconclusive = small, poorly fitted or top-dose-only effect, or another doubt; inactive = no such curve, though single readings can be large; an effect the other way counts as inactive or inconclusive.
SMILES,G9a inh,GLS inh,L3MBTL1 inh,BAZ2B inh,HP1b chromo inh,JMJD2A Tudor inh
Nc1ccnc2c1ncn2[C@@H]1O[C@H](CO)[C@@H](O)[C@H]1O,0,-,-,-,-,-
O=C1NN(c2ccccc2)C(=O)/C1=C\c1ccc2c(c1)OCO2,50µM,0,0,0,0,?
COc1ccccc1CNc1cc(-c2ccccc2)nc2nncn12,0,0,-,0,0,0
O=C(/C=C/c1ccc(O)c(O)c1)c1ccc(S(=O)(=O)N2CCCCCC2)cc1,5.01µM,0,?,35.5µM,39.8µM,?
CCCCN(CC)CCCNC(=S)Nc1ccc2nc(N3CCN(C)CC3)cc(C)c2c1,40µM,0,-,0,0,0
CN(CCCNC(=O)c1cccc(N2CCCC2=O)c1)c1ccccc1,8.91µM,0,0,0,0,0
O=C(CSc1nc(-c2ccccc2)c(-c2ccccc2)[nH]1)N1CCN(S(=O)(=O)c2ccccc2)CC1,3.2µM,0,-,0,0,?
CCOc1ccc(C(=O)Nc2cc(-c3cn4cccnc4n3)ccc2C)cc1OCC,0,0,-,0,0,0
COc1ccc(-c2csc(NC(=O)CSc3nc(C)nc4sc(C(=O)O)c(C)c34)n2)cc1,-,0,0,50µM,22µM,22µM
Cc1c(C(=O)NC(=S)Nc2ccc(NC(=O)c3cccs3)cc2)oc2ccccc12,1.4µM,0,0,50µM,0,0[11.4 µM]
Cc1ccccc1OCC(=O)NCC(=O)OCC(=O)c1ccc(F)cc1,-,-,-,-,0,0
CCc1ccc(N2CCn3c2nc2c3c(=O)n(Cc3cccc(C)c3)c(=O)n2C)cc1,0,0,-,0,0,0
COc1cc(=O)n(C)c2c(OC[C@@H](O)C(C)(C)O)cccc12,0[21.5 µM],-,-,-,-,-
COc1ccc(Cn2ccnc2)cc1[N+](=O)[O-],0,0,0,0,0,0
Cc1cc(C(=O)CN2CCC(C)CC2)c(C)n1-c1ccccc1F,50µM,0,0,0,0,0
COc1cc(OC)c2c(C)c(CC(=O)NCc3ccccc3OC)c(=O)oc2c1,0,0,-,0,0,0
O=C(NCC(c1ccccc1)c1ccccc1)c1nn(-c2ccccc2F)nc1CO,0,0,-,0,0,0
COc1ccc(-c2nc(NC(=O)c3[nH]c(C)c(C(C)=O)c3C)sc2C)cc1,50µM,0,-,?,0,?
COc1ccc2c(c1)-c1nc(NC(=O)c3ccc(OC)c(Br)c3)sc1CC2,0,0,-,?,0,0
NS(=O)(=O)c1ccc(CCNC(=O)c2ccc3nccnc3c2)cc1,-,?,16µM,-,71µM,40µM
COC(=O)c1ccc(CSc2ccc3nnc(-c4cccc(F)c4)n3n2)o1,18µM,0,0,0,?,89µM
N#Cc1ccc(S(=O)(=O)NC2CC2)cc1,7.9µM,0,-,?,0,0
COc1cc(OC)cc(C(=O)NC(=S)Nc2ccc(Cl)c(C(=O)O)c2)c1,45µM,0,0,?,0,89µM
CC(C)NC(=O)CCC(=O)N1Cc2ccccc2Oc2ncccc21,0,0,-,0,0,0
CCCCCCOc1ccc(C2C(=O)N(C3CCCCC3)CC(=O)N2CCC)cc1 (stereo unspecified),0,0,-,0,0,0
SMILES,G9a inh,GLS inh,L3MBTL1 inh,BAZ2B inh,HP1b chromo inh,JMJD2A Tudor inh
O=C(OCc1ccccc1)N1CCC2CC1c1cc(N3CCNCC3)ccc12 (stereo unspecified),-,0,-,-,-,-
Cc1cccc(C(=O)NC2C(=O)NNC2c2ccc(Cl)cc2)c1 (stereo unspecified),16µM,7.9µM,-,-,0,0
CC(C)C(=O)Nc1nnc(S(=O)(=O)N(C)Cc2ccc(F)cc2)s1,?,0,-,0,0,0
CC(C)OCCCNC(=O)CN1C(=O)COc2ccc(S(=O)(=O)N3CCOCC3)cc21,?,0,-,0,0,0
COc1ccc(S(=O)(=O)N2CCOCC2)cc1OC,0,0,0,0,0,0
O=C(NNC(=S)Nc1ccccc1)Nc1ccccc1,-,0,0,0,0,0
O=C(C1CCC1)N1CCc2cc(S(=O)(=O)NCc3ccc(F)cc3)ccc21,0,0,-,-,0,0
C=CCOc1ccc(CNc2ccc(NC(=O)CC(C)C)cc2)cc1OC,71µM,0,0,50µM,0,?
COc1ccc(-n2c(=O)c3c4c(sc3n(Cc3cc(=O)n5c(C)cccc5n3)c2=O)CCC4)c(OC)c1,0,0,-,0,0,0
Cc1ccc2c(=O)cc(C(=O)N(Cc3ccc(C(C)(C)C)cc3)C3CCS(=O)(=O)C3)oc2c1 (stereo unspecified),0,0,-,0,0,0
CC(=O)Nc1ccc(S(=O)(=O)NNC(=O)COc2ccc(Cl)cc2Cl)cc1,50µM,0,-,0,0,0
O=C(NCc1ccc(F)cc1)c1cc(-c2ccc(Cl)cc2)n[nH]1,0,0,-,0,0,0
Nc1ncnc2nc(SCC(=O)Nc3cccc(C(F)(F)F)c3)[nH]c12,35µM,0,-,0,0,0
CC(=O)OCC(NC(=O)C(CCCCNC(=O)OCc1ccccc1)NC(=O)OC(C)(C)C)C1OC(n2cc(C)c(=O)[nH]c2=O)C(OC(C)=O)C1OC(C)=O (stereo unspecified),-,-,-,-,0,0
COc1ccccc1C(=O)Nc1c(C(=O)N(CCN(C)C)Cc2ccco2)oc2ccccc12,40µM!,0,-,?,0,45µM
CCOC(=O)c1[nH]c2ccccc2c1NC(=O)CC(C)(C)C,50µM,0,-,0,0,0
Cn1c(/C(C#N)=C/c2ccccc2Br)nc2ccccc21,0.4µM,0,-,0,0,0
Cc1ccc(S(=O)(=O)OCC(=O)Nc2ccc(C(=O)O)c(O)c2)cc1,-,0,-,-,0,20µM
Cc1cc(N2C(=O)C(O)=C(C(=O)c3ccco3)C2c2ccc([N+](=O)[O-])cc2)no1 (stereo unspecified),89µM,0,-,?,0,0
CCC(C(=O)NC(N)=O)c1ccccc1 (stereo unspecified),0[12.7 µM],0,-,-,-,-
COc1ccccc1CNCCS(=O)(=O)NCc1ccccc1OC,-,0,-,-,0,0
O=C(Nc1ccccc1N1CCCC1)C1CCN(S(=O)(=O)c2ccccc2C(F)(F)F)CC1,35µM,0,?,0,0,?
CS(=O)(=O)Nc1nc2n(n1)C(c1ccccc1)C=C(c1ccc(Br)cc1)N2 (stereo unspecified),?,0,0,0,0,0
COc1cc(OC)c(NC(=O)CSc2nccn2C)cc1Cl,0,0,-,0,0,0
CN(C)S(=O)(=O)c1ccc(NC(=S)NC(=O)c2ccc(Br)o2)cc1,56µM,-,-,0,-,-

# Compound activity as filed in PubChem BioAssay.
